Laboratory results reported in article PMC10668032, “Altered binding affinity of SIX1-Q177R correlates with enhanced WNT5A and WNT pathway effector expression in Wilms tumor”.
Whole data set: some 33,000 sequences, median “e-score” near -0.05, cut for the highest 2% near 0.38. Only a selection was taken, and the highest values are over-represented in it overall.

target: T1, SIX1-Q177R homeodomain (human, UniProt Q15475 108-198, Q177R); assay: universal protein binding microarray; Universal all-10-mer PBM (8x60K, AMADID 030236), 300 nM GST-tagged protein, Alexa Fluor 488 anti-GST; buffer, salt, pH and temperature not stated (as in Berger); high values mean tight binding; conditions: protein: ivt; tags: N-terminal GST; dsDNA, one strand shown
T1 sequence: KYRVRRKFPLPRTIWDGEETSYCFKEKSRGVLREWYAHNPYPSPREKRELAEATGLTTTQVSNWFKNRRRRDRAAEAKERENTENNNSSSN
Procedure, shortened: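 Binding of GST-tagged homeodomains is given as 8-mer E-scores from the Universal PBM Analysis Suite. The proteins were produced by in vitro transcription/translation, quantified by anti-GST western blot against a recombinant GST standard curve, and applied in duplicate at 300 nM final concentration to universal 'all 10-mer' protein binding microarrays (8×60K format).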

Row | Sequence | binding signal
1 | CATGGTGG | 0.192 ± 0.00214 E-score
2 | CACCCCAC | 0.355 ± 0.0406 E-score
3 | ACGAACAC | 0.3992 ± 0.00182 E-score
4 | CTCAGACA | 0.189 ± 0.00366 E-score
5 | CGGTGCTC | 0.218 ± 0.0427 E-score
6 | GGTGCACA | 0.268 ± 0.0361 E-score
7 | CACGACAC | 0.448 ± 0.0167 E-score
8 | GACACAAC | 0.207 ± 0.0332 E-score
9 | CAACAACA | 0.195 ± 0.00619 E-score
10 | AAGTTACA | 0.171 ± 0.00584 E-score
11 | ACCTCCGA | 0.172 ± 0.0111 E-score
12 | CAAGCACC | 0.176 ± 0.0183 E-score
13 | CCTAACAC | 0.404 ± 0.00657 E-score
14 | CGAATGAC | 0.198 ± 0.0214 E-score
15 | CGGTGTAG | 0.487 E-score
16 | CTCCCCGC | 0.168 ± 0.0157 E-score
17 | CCCCCTGC | 0.156 ± 0.0255 E-score
18 | ACACGGAC | 0.367 ± 0.00972 E-score
19 | CCACTCCA | 0.152 ± 0.00234 E-score
20 | CCCAACAC | 0.403 ± 0.0145 E-score
21 | AGCGAGTG | 0.268 ± 0.0193 E-score
22 | CTCGTACA | 0.17 ± 0.0125 E-score
23 | CACCGCAG | 0.241 ± 0.0286 E-score
24 | GTGGATCA | 0.161 ± 0.0203 E-score
25 | CCAAACAC | 0.3825 ± 0.00157 E-score

Row | Sequence | binding signal
26 | CGGGGGTA | 0.315 ± 0.029 E-score
27 | AAACCCCT | 0.178 ± 0.0353 E-score
28 | AACACGTT | 0.272 ± 0.0421 E-score
29 | GCACACTA | 0.2 E-score
30 | ACCCTGAA | 0.21 ± 0.0501 E-score
31 | CACTCGAG | 0.172 ± 0.0369 E-score
32 | ATACACCG | 0.472 ± 0.00491 E-score
33 | GAGCACCA | 0.243 ± 0.0142 E-score
34 | ACACGACC | 0.4169 ± 0.00152 E-score
35 | AAACACGC | 0.336 ± 0.0161 E-score
36 | TGTACACA | 0.353 ± 0.00919 E-score
37 | ACAAGGTC | 0.218 ± 0.0287 E-score
38 | CACCATAA | 0.303 ± 0.015 E-score
39 | CGGACACC | 0.48 ± 0.00522 E-score
40 | CACGTATA | 0.2103 ± 0.000226 E-score
41 | AGGAGGTG | 0.2857 ± 0.000318 E-score
42 | CCCCCCGG | 0.254 ± 0.0183 E-score
43 | CCGCACAC | 0.303 ± 0.0285 E-score
44 | ACCCAGTG | 0.21 ± 0.0315 E-score
45 | ATTGGTGC | 0.1599 ± 0.00112 E-score
46 | AATTGGGG | 0.17 ± 0.027 E-score
47 | ACCCCTTA | 0.228 ± 0.014 E-score
48 | CACTATAA | 0.253 ± 0.0572 E-score
49 | AAGTCGTG | 0.169 ± 0.0361 E-score
50 | AACGTGTG | 0.154 ± 0.0123 E-score

Row | Sequence | binding signal
51 | CGGGTCTC | 0.207 ± 0.0182 E-score
52 | ACATGGTG | 0.33 ± 0.0163 E-score
53 | CACCATAC | 0.3492 ± 0.0017 E-score
54 | CCCTAAGA | 0.276 ± 0.0324 E-score
55 | CGCCGGCG | 0.192 ± 0.0602 E-score
56 | ATACACCA | 0.47 ± 0.0019 E-score
57 | CACCTGCC | 0.225 ± 0.0171 E-score
58 | CACCTACG | 0.232 ± 0.0231 E-score
59 | GATACTGC | 0.158 ± 0.0138 E-score
60 | CGTGTAGC | 0.416 ± 0.0198 E-score
61 | ATACCCAC | 0.196 ± 0.0233 E-score
62 | ACCCTGGG | 0.238 ± 0.00896 E-score
63 | CACCTCCA | 0.293 ± 0.0179 E-score
64 | CCGTACCC | 0.1577 ± 0.00155 E-score
65 | ACCCCCAT | 0.272 ± 0.0289 E-score
66 | CCATAACA | 0.2144 ± 0.000806 E-score
67 | ACCCCTTC | 0.2425 ± 0.00198 E-score
68 | CACCGCGG | 0.3509 ± 0.00344 E-score
69 | GTGTCGAA | 0.448 ± 0.00926 E-score
70 | CCGGGTCG | 0.248 ± 0.0288 E-score
71 | GTGTTGAA | 0.396 ± 0.00711 E-score
72 | CCCGCTGA | 0.159 ± 0.0401 E-score
73 | GATCCCGC | 0.185 ± 0.0357 E-score
74 | GCTACACC | 0.473 ± 0.00658 E-score
75 | GGCGACAC | 0.44 ± 0.0183 E-score

Row | Sequence | binding signal
76 | ATAGAGTC | 0.202 ± 0.0331 E-score
77 | GATACGGA | 0.215 ± 0.00231 E-score
78 | ACCCACAA | 0.151 ± 0.0489 E-score
79 | ACCACTGG | 0.153 ± 0.00392 E-score
80 | TGGGAACA | 0.172 ± 0.0191 E-score
81 | CACCGGAA | 0.288 ± 0.0177 E-score
82 | AACACCGC | 0.47579 ± 0.000382 E-score
83 | CCAGGATC | 0.193 ± 0.0154 E-score
84 | GTGTCATA | 0.458 ± 0.00496 E-score
85 | CGTACCCC | 0.24 ± 0.0402 E-score
86 | ACGCTACA | 0.161 ± 0.0151 E-score
87 | CCACCTAC | 0.17 ± 0.0551 E-score
88 | ACCAGGCA | 0.151 ± 0.0134 E-score
89 | ACACCTGT | 0.46033 ± 0.000212 E-score
90 | CCGACCCG | 0.176 ± 0.00738 E-score
91 | ACACCGTA | 0.4704 ± 0.00388 E-score
92 | ACACGTGA | 0.34 ± 0.0135 E-score
93 | CCCGGGGA | 0.206 ± 0.0149 E-score
94 | AAGGGGTG | 0.227 ± 0.00304 E-score
95 | CATACACA | 0.205 ± 0.0341 E-score
96 | GATCCCTA | 0.24 ± 0.0333 E-score
97 | ACACTGAG | 0.354 ± 0.00682 E-score
98 | AGTACACA | 0.253 ± 0.0191 E-score
99 | ACCCCCAG | 0.23 ± 0.0356 E-score
100 | CGTGTTCC | 0.34 ± 0.0151 E-score

Row | Sequence | binding signal
101 | GTGTTGCA | 0.3853 ± 0.00118 E-score
102 | TGTGTTAA | 0.171 ± 0.00303 E-score
103 | AGTGCACA | 0.171 ± 0.00742 E-score
104 | ACTACCCC | 0.267 ± 0.00871 E-score
105 | GAGGGTTA | 0.185 ± 0.00774 E-score
106 | CCCGACCA | 0.204 ± 0.0179 E-score
107 | CTTGATAC | 0.195 ± 0.0457 E-score
108 | AAAGGGTG | 0.317 ± 0.00321 E-score
109 | ACGTGTTG | 0.346 ± 0.00562 E-score
110 | ACCCTCGT | 0.1905 ± 0.000806 E-score
111 | GTTGTACA | 0.223 ± 0.0201 E-score
112 | CACCCCCA | 0.368 ± 0.0341 E-score
113 | CGGATCCA | 0.232 ± 0.0264 E-score
114 | CCGGTGCA | 0.203 ± 0.0164 E-score
115 | CCCGTAGG | 0.178 ± 0.00511 E-score
116 | GTGTTAGA | 0.41 ± 0.0163 E-score
117 | CCCGGTGC | 0.154 ± 0.0105 E-score
118 | CCACACCA | 0.393 ± 0.0307 E-score
119 | AAGTGTTG | 0.289 ± 0.02 E-score
120 | CGATGTAC | 0.254 ± 0.0159 E-score
121 | CGACCCCC | 0.256 ± 0.0448 E-score
122 | CCTGGGTA | 0.164 ± 0.00425 E-score
123 | ATCAACAC | 0.3939 ± 0.00328 E-score
124 | CTCGGGTA | 0.168 ± 0.0141 E-score
125 | AGGGTACA | 0.237 ± 0.00699 E-score

Row | Sequence | binding signal
126 | ACGACCCC | 0.244 ± 0.0306 E-score
127 | ATCCCCTG | 0.156 ± 0.0119 E-score
128 | GGAGTCCC | 0.171 ± 0.00561 E-score
129 | ATACACAC | 0.315 ± 0.0133 E-score
130 | GATAACAC | 0.4333 ± 0.00385 E-score
131 | GGGTCAGA | 0.196 ± 0.0143 E-score
132 | ATACCGAC | 0.173 ± 0.0172 E-score
133 | AATGGACA | 0.174 ± 0.00513 E-score
134 | GACCCGAC | 0.193 ± 0.052 E-score
135 | CATTGGGG | 0.162 ± 0.00379 E-score
136 | ACCCACAG | 0.217 ± 0.00978 E-score
137 | ACACGAAC | 0.3433 ± 0.00132 E-score
138 | ACTACGTG | 0.21 ± 0.0113 E-score
139 | CCGTGTAG | 0.4463 ± 0.00194 E-score
140 | ATTCGACA | 0.163 ± 0.00531 E-score
141 | TGTGTGAA | 0.187 ± 0.0245 E-score
142 | CACGCAAC | 0.227 ± 0.0168 E-score
143 | GATGTGTA | 0.19 ± 0.00781 E-score
144 | AGGTGCAA | 0.169 ± 0.04 E-score
145 | ATGACTCC | 0.273 ± 0.00839 E-score
146 | GACCCCGC | 0.248 ± 0.0275 E-score
147 | CCCTGACG | 0.152 ± 0.00643 E-score
148 | ACGATACC | 0.3575 ± 0.00339 E-score
149 | GTTCCGGA | 0.175 ± 0.0199 E-score
150 | GCGTAACA | 0.199 ± 0.0107 E-score

Row | Sequence | binding signal
151 | GGGGTGAC | 0.16 ± 0.0356 E-score
152 | GTGTTTAA | 0.375 ± 0.015 E-score
153 | CACACGCG | 0.296 ± 0.0321 E-score
154 | CCACTTCC | 0.16 ± 0.0569 E-score
155 | AGGGTCGG | 0.172 ± 0.00622 E-score
156 | ACACAAGG | 0.155 ± 0.0571 E-score
157 | CACCTTAC | 0.248 ± 0.036 E-score
158 | GGTAAACA | 0.188 ± 0.00443 E-score
159 | GCGTGTCA | 0.4332 ± 0.000573 E-score
160 | CGAGTCGA | 0.151 ± 0.006 E-score
161 | GGTGTTAC | 0.474 ± 0.00578 E-score
162 | CACCGCAA | 0.284 ± 0.0454 E-score
163 | TACTGATA | 0.192 ± 0.0304 E-score
164 | ACTCCGCA | 0.225 ± 0.0283 E-score
165 | GGATACAC | 0.424 ± 0.00693 E-score
166 | AATACACG | 0.379 ± 0.0262 E-score
167 | ACCACCGC | 0.199 ± 0.00668 E-score
168 | GTGTTCGA | 0.409 ± 0.0112 E-score
169 | GACACCCC | 0.487 ± 0.00971 E-score
170 | CCCGACCC | 0.187 ± 0.0176 E-score
171 | ACACCCCA | 0.4705 ± 0.00327 E-score
172 | AAAACACT | 0.301 ± 0.0568 E-score
173 | TGTATCAA | 0.158 ± 0.0316 E-score
174 | GCACCCTA | 0.226 ± 0.0182 E-score
